Measured values: the supplement of paper PMC9262897, “Low-cost anti-mycobacterial drug discovery using engineered E. coli” (Nature Communications, 2022)
Where a name gives a salt, the structure may show the parent alone. ± gives the standard deviation of the averaged measurements.

Experiments:
Assay in all cases: growth (OD600 after 10 h); higher = more growth (less inhibition)
[1] = system: E. coli TESEC Alr+ wild-type control; conditions: compound 0.1 mM; raw OD600 reference: median of DMSO wells 0.241, cell-free background 0.041
Method: (§1)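 TESEC Mtb Alr E. coli, or the Alr+ wild-type control, in 384-well plates with Prestwick library compounds at 0.1 mM and 1% DMSO, across arabinose induction levels of 1E3 to 1E7 nM. Growth is read as OD600 after 10 h at 37 °C in triplicate biological replicates.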

E. coli TESEC Mtb Alr [2] = conditions: compound 0.1 mM
Method: as §1

E. coli TESEC Mtb Asd = conditions: compound 0.1 mM
Method: (§2)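 TESEC E. coli strains in which the native enzyme is deleted and replaced by arabinose-inducible Mtb Asd, DapB, CysH or TrpD, each grown in its selective medium. Strains were screened against the Prestwick library at 0.1 mM and 1% DMSO in 384-well format at low and high arabinose induction. Growth is read as OD600 after 10 h in triplicate.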

E. coli TESEC Mtb DapB = conditions: compound 0.1 mM
Method: as §2

E. coli TESEC Mtb Alr [3] = conditions: compound 0.1 mM; remark: listed apart in the source
Method: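 TESEC Mtb Alr E. coli (ΔaraC ΔtolC ΔentC Δalr ΔdadX, arabinose-inducible Mtb Alr) or the Alr+ wild-type control strain, grown in defined M9-fructose medium without D-alanine in 96-well plates with Prestwick library compounds at 0.1 mM and 1% DMSO. Low Alr induction is 0.1 µM arabinose and high induction is 10 mM arabinose.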

[4] = arabinose 1000 nM, raw OD600 reference: median of DMSO wells 0.294, cell-free background 0.041
[5] = arabinose 10000 nM, raw OD600 reference: median of DMSO wells 0.264, cell-free background 0.041
[6] = arabinose 100000 nM, raw OD600 reference: median of DMSO wells 0.201, cell-free background 0.041
[7] = arabinose 1000000 nM, raw OD600 reference: median of DMSO wells 0.193, cell-free background 0.041
[8] = arabinose 10000000 nM, raw OD600 reference: median of DMSO wells 0.146, cell-free background 0.041
[9] = arabinose induction (level): High, raw OD600 reference: median of DMSO wells 0.331, cell-free background 0.041
[10] = arabinose induction (level): Low, raw OD600 reference: median of DMSO wells 0.417, cell-free background 0.041
[11] = arabinose induction (level): High, raw OD600 reference: median of DMSO wells […], cell-free background 0.041
[12] = arabinose induction (level): Low, raw OD600 reference: median of DMSO wells 0.227, cell-free background 0.041
[13] = arabinose 100 nM, raw OD600 reference: median of DMSO wells 0.413, cell-free background 0.052
[14] = arabinose 10000000 nM, raw OD600 reference: median of DMSO wells […], cell-free background 0.052

Row | SMILES | growth [1] | growth (E. coli TESEC Mtb Alr [2]; [4]) | growth (E. coli TESEC Mtb Alr [2]; [5]) | growth (E. coli TESEC Mtb Alr [2]; [6]) | growth (E. coli TESEC Mtb Alr [2]; [7]) | growth (E. coli TESEC Mtb Alr [2]; [8]) | growth (E. coli TESEC Mtb Asd; [9]) | growth (E. coli TESEC Mtb Asd; [10]) | growth (E. coli TESEC Mtb DapB; [11]) | growth (E. coli TESEC Mtb DapB; [12]) | growth (E. coli TESEC Mtb Alr [3]; [13]) | growth (E. coli TESEC Mtb Alr [3]; [14])
1 | NC[C@@H]1O[C@H](O[C@H]2[C@@H](O)[C@H](O[C@@H]3[C@@H](O)[C@H](N)C[C@H](N)[C@H]3O[C@H]3O[C@H](CO)[C@@H](O)[C@H](O)[C@H]3N)O[C@@H]2CO)[C@H](N)[C@@H](O)[C@@H]1O [Paromomycin sulfate] | 0.251 ± 0.0064 | 0.327 ± 0.0078 | 0.275 ± 0.0073 | 0.19 ± 0.0041 | 0.19 ± 0.013 | 0.163 ± 0.0039 | 0.496 ± 0.0058 | 0.447 ± 0.027 | 0.195 ± 0.0097 | 0.26 ± 0.034 | 0.405 ± 0.014 | 0.333 ± 0.0043
2 | Nc1nc(NC2CC2)c2ncn([C@H]3C=C[C@@H](CO)C3)c2n1 [Abacavir Sulfate] | 0.238 ± 0.018 | 0.295 ± 0.024 | 0.253 ± 0.0039 | 0.182 ± 0.012 | 0.18 ± 0.0053 | 0.133 ± 0.0075 | 0.317 ± 0.022 | 0.423 ± 0.015 | 0.183 ± 0.018 | 0.212 ± 0.038 | 0.408 ± 0.016 | 0.339 ± 0.0091
3 | CC(C)(C)NC[C@@H](O)COc1cccc2c1CCCC2=O [(+) -Levobunolol hydrochloride] | 0.226 ± 0.012 | 0.291 ± 0.0069 | 0.267 ± 0.007 | 0.18 ± 0.0047 | 0.182 ± 0.0049 | 0.136 ± 0.003 | 0.459 ± 0.021 | 0.467 ± 0.022 | 0.205 ± 0.021 | 0.224 ± 0.017 | 0.412 ± 0.012 | 0.339 ± 0.013
4 | CC(=O)OCC(=O)[C@@]1(O)CC[C@H]2[C@@H]3CCC4=CC(=O)C=C[C@]4(C)[C@@]3(F)[C@@H](O)C[C@@]21C [Isoflupredone acetate] | 0.206 ± 0.028 | 0.266 ± 0.019 | 0.22 ± 0.0097 | 0.213 ± 0.015 | 0.128 ± 0.0061 | 0.13 ± 0.0065 | 0.348 ± 0.046 | 0.413 ± 0.056 | 0.21 ± 0.01 | 0.253 ± 0.038 | 0.389 ± 0.0064 | 0.286 ± 0.01
5 | O=C1NCCN1CCN1CCC(c2cn(-c3ccc(F)cc3)c3ccc(Cl)cc23)CC1 [Sertindole] | 0.0429 ± 0.0029 | 0.04057 ± 0.00035 | 0.04073 ± 0.00025 | 0.0409 ± 0.0004 | 0.04 ± 0.0001 | 0.0443 ± 0.0027 | 0.0531 ± 0.0039 | 0.0504 ± 0.003 | 0.102 ± 0.09 | 0.0562 ± 0.012 | 0.167 ± 0.2 | 0.0524 ± 0.00098
6 | CC1(C)O[C@@H]2C[C@H]3[C@@H]4CCC5=CC(=O)C=C[C@]5(C)[C@H]4[C@@H](O)C[C@]3(C)[C@]2(C(=O)CO)O1 [Desonide] | 0.185 ± 0.0048 | 0.252 ± 0.0091 | 0.254 ± 0.011 | 0.172 ± 0.014 | 0.15 ± 0.005 | 0.144 ± 0.0029 | 0.208 ± 0.0068 | 0.378 ± 0.065 | 0.181 ± 0.005 | 0.248 ± 0.034 | 0.414 ± 0.011 | 0.302 ± 0.019
7 | CC(Oc1ccccc1)C(=O)N[C@@H]1C(=O)N2[C@@H]1SC(C)(C)[C@@H]2C(=O)O (some centres not stated) [Phenethicillin potassium salt] | 0.267 ± 0.018 | 0.311 ± 0.019 | 0.266 ± 0.0071 | 0.223 ± 0.018 | 0.19 ± 0.006 | 0.139 ± 0.0076 | 0.306 ± 0.05 | 0.438 ± 0.011 | 0.226 ± 0.0034 | 0.249 ± 0.02 | 0.398 ± 0.0069 | 0.367 ± 0.0061
8 | Cc1cnc(NC(=O)C2=C(O)c3ccccc3S(=O)(=O)N2C)s1 [Meloxicam] | 0.148 ± 0.0039 | 0.186 ± 0.0048 | 0.238 ± 0.012 | 0.208 ± 0.039 | 0.117 ± 0.0022 | 0.149 ± 0.0054 | 0.245 ± 0.035 | 0.296 ± 0.1 | 0.201 ± 0.021 | 0.195 ± 0.0074 | 0.33 ± 0.04 | 0.221 ± 0.016
9 | CC(C)NCC(O)COc1cccc2[nH]ccc12 (configuration not stated) [Pindolol] | 0.233 ± 0.0063 | 0.286 ± 0.024 | 0.271 ± 0.014 | 0.203 ± 0.0064 | 0.179 ± 0.0088 | 0.142 ± 0.00072 | 0.393 ± 0.0086 | 0.403 ± 0.021 | 0.201 ± 0.011 | 0.231 ± 0.048 | 0.413 ± 0.0051 | 0.376 ± 0.013
10 | CN(C)[C@@H]1C(=O)C(C(=O)NCNCCCC[C@H](N)C(=O)O)=C(O)[C@@]2(O)C(=O)C3=C(O)c4c(O)cccc4[C@@](C)(O)[C@H]3C[C@@H]12 [Lymecycline] | 0.178 ± 0.0022 | 0.221 ± 0.0059 | 0.18 ± 0.011 | 0.204 ± 0.016 | 0.0804 ± 0.0073 | 0.101 ± 0.0033 | 0.12 ± 0.0094 | 0.159 ± 0.0077 | 0.0866 ± 0.01 | 0.152 ± 0.0064 | 0.312 ± 0.031 | 0.0693 ± 0.0019
11 | CC(C(=O)O)c1ccc(C(=O)c2ccccc2)s1 (configuration not stated) [Tiaprofenic acid] | 0.22 ± 0.012 | 0.253 ± 0.021 | 0.246 ± 0.0058 | 0.201 ± 0.019 | 0.205 ± 0.0076 | 0.143 ± 0.006 | 0.386 ± 0.077 | 0.285 ± 0.099 | 0.182 ± 0.009 | 0.178 ± 0.015 | 0.382 ± 0.02 | 0.35 ± 0.019
12 | COc1cc2nc(N3CCN(C(=O)C4COc5ccccc5O4)CC3)nc(N)c2cc1OC (configuration not stated) [Doxazosin mesylate] | 0.054 ± 0.0033 | 0.047 ± 0.002 | 0.0476 ± 0.00044 | 0.0463 ± 0.0012 | 0.04047 ± 5.8e-05 | 0.0449 ± 0.0026 | 0.092 ± 0.023 | 0.0521 ± 0.004 | 0.194 ± 0.015 | 0.208 ± 0.038 | 0.277 ± 0.2 | 0.0514 ± 0.0015
13 | Nc1ccc(S(=O)(=O)Nc2ccccn2)cc1 [Sulfapyridine] | 0.239 ± 0.0046 | 0.295 ± 0.018 | 0.261 ± 0.0053 | 0.219 ± 0.0099 | 0.174 ± 0.0063 | 0.141 ± 0.0049 | 0.354 ± 0.035 | 0.412 ± 0.015 | 0.188 ± 0.02 | 0.215 ± 0.041 | 0.405 ± 0.013 | 0.325 ± 0.0082
14 | CCCOc1ccc2[nH]c(NC(=O)OC)nc2c1 [Oxibendazol] | 0.264 ± 0.025 | 0.309 ± 0.021 | 0.269 ± 0.0059 | 0.213 ± 0.028 | 0.183 ± 0.0022 | 0.151 ± 0.0057 | 0.353 ± 0.1 | 0.425 ± 0.048 | 0.191 ± 0.013 | 0.219 ± 0.027 | 0.409 ± 0.0096 | 0.345 ± 0.039
15 | NC(=O)NC1NC(=O)NC1=O (configuration not stated) [Allantoin] | 0.253 ± 0.015 | 0.281 ± 0.017 | 0.258 ± 0.0083 | 0.244 ± 0.0082 | 0.173 ± 0.0071 | 0.142 ± 0.0025 | 0.375 ± 0.027 | 0.424 ± 0.028 | 0.192 ± 0.0069 | 0.276 ± 0.1 | 0.41 ± 0.011 | 0.28 ± 0.14
16 | CCc1cc(C(N)=S)ccn1 [Ethionamide] | 0.243 ± 0.0035 | 0.294 ± 0.0077 | 0.262 ± 0.005 | 0.236 ± 0.036 | 0.184 ± 0.0033 | 0.144 ± 0.0028 | 0.299 ± 0.05 | 0.324 ± 0.1 | 0.206 ± 0.011 | 0.217 ± 0.027 | 0.406 ± 0.0087 | 0.334 ± 0.02
